Test results reported in paper PMC5540273 (PLoS ONE, 2017).

test system: LRRK2; settings: concentration: 1 μM, replicates: in singlicate; n = 1
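Further: KINOMEscan kinase panel screen.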

Going from `O=C(NCCNc1ccnc(Nc2ccc(F)cc2)n1)c1cc2ccccc2s1` [GSK1379874] to `COc1ccc(Nc2nccc(N3CCC(NC(=O)Nc4cccc(C(C)=O)c4)C3)n2)cc1` (stereo not drawn) [GSK1379731], the “%Inh” value rises from 0% to 2%.

`CCn1cnc2c(N)ncnc21` [GW345098] and `Cn1cc(-c2ccc3c(c2)CCN3C(=O)Cc2ccccc2Cl)c2c(N)ncnc21` [GSK2608885] are the same in “%Inh” value: 0% for the first, 0% for the second.

Compared with `O=C1Cc2cc(Nc3nc(NCc4cccc(S(=O)(=O)C(F)(F)F)c4)ncc3C(F)(F)F)ccc2N1`, `NS(=O)(=O)CCc1cccc(Nc2nccc(-c3c(-c4cccc(NC(=O)c5c(F)cccc5F)c4)nn4ccccc34)n2)c1` [GSK336735] is lower in “%Inh” value: 11% for the first, 0% for the second.

Compared with `Cl.Oc1cccc(Nc2ccnc3cc(-c4ccncc4)ccc23)c1` [GW494601], `CC(=O)Nc1ccc(COc2ccc(Nc3ccnc4cc(-c5ccccn5)ccc34)cc2)cc1.Cl` [GW440148] is lower in “%Inh” value: 75% for the first, 0% for the second.

`O=c1cc(N2CCOCC2)nc2n(Cc3cccc(Cl)c3Cl)c(C3CC3)nn12` [GSK2358994] and `Cc1cccc(Cn2ccn3c(=O)cc(N4CCOCC4)nc23)c1` [GSK2297542] are the same in “%Inh” value: 0% for the first, 0% for the second.

Going from `COc1ccc(COc2cc(-n3cnc4ccccc43)sc2C(N)=O)cc1` [GSK1024304] to `COc1ccc(CNC(=O)NC2CCN(c3ccnc(Nc4ccc(OC)cc4)n3)C2)cc1` (stereo not drawn) [GSK1379727], the “%Inh” value falls from 10% to 0%.

`c1ccc(-c2n[nH]cc2-c2ccnc3ccccc23)nc1` [GW271431] and `c1ccc(-c2cc(-c3c[nH]nc3-c3ccccn3)ccn2)cc1` [GW576604] are the same in “%Inh” value: 0% for the first, 0% for the second.

Going from `CN(C1=C(c2ccccc2)C(=O)NC1=O)c1ccccc1` [SB-334860] to `Cc1cccc(-c2nc(-c3ccc(S(C)(=O)=O)cc3)sc2-c2ccncc2)c1`, the “%Inh” value rises from 0% to 2%.

Going from `COc1cc2c(cc1OC[C@@H](O)CO)ncc1c3ccc(C#N)cc3[nH]c21` to `COc1cc2c(cc1OCCN1CCN(C)CC1)ncc1c3ccc(C#N)cc3[nH]c21`, the “%Inh” value rises from 93.1% to 98.8%.

Going from `Fc1ccc(-c2nn3c(OCC(F)(F)F)cccc3c2-c2ccncc2)cc1` [GW514784] to `N#Cc1c(N2CCOCC2)sc(-c2ccn[nH]2)c1-c1ccc(Cl)cc1`, the “%Inh” value falls from 19% to 0%.

With `[2H]C([2H])(c1cccc(C(F)(F)F)c1C)n1ccn2c(=O)nc(N3CCOCC3)cc12` [GSK2336394] the “%Inh” value was 0%.

test system: LTK; settings: concentration: 1 μM, replicates: in singlicate; n = 1

`CCc1nc(-c2cccc(C)c2)c(-c2ccnc(NCc3ccccc3)c2)s1` and `Cc1cccc(-c2nc(-c3ccc(S(C)(=O)=O)cc3)sc2-c2ccncc2)c1` are the same in “%Inh” value: 0% for the first, 0% for the second.

`O=c1cc(N2CCOCC2)nc2n(Cc3cccc4ccccc34)ccn12` [GSK2333389] and `Cc1cccc(Cn2ccn3c(=O)cc(N4CCOCC4)nc23)c1` [GSK2297542] are the same in “%Inh” value: 0% for the first, 0% for the second.

`CN1c2ccc(NCc3ccc(F)cc3)cc2-c2c(cnn2C)S1(=O)=O` and `O=C(NCCNc1ccnc(Nc2ccc(F)cc2)n1)c1cc2ccccc2s1` [GSK1379874] are the same in “%Inh” value: 0% for the first, 0% for the second.

Compared with `Cc1ccc(NC(=O)c2ccnc(N3CCN(C)CC3)c2)cc1-c1ccc(C(=O)NCC2CC2)cc1` [GW775604], `COCCNC(=O)c1ccc(-c2cc(C(=O)NC3CC3)cc(F)c2C)cc1` [GW868318] is higher in “%Inh” value: 0% for the first, 15% for the second.

Going from `Cc1ccc(C(=O)NCC(N)=O)cc1-n1c(C)cc(OCc2ccc(F)cc2F)c(Br)c1=O` to `COC(=O)Nc1nc2cc(Oc3ccc(NC(=O)Nc4cc(F)ccc4F)cc3)ccc2[nH]1.Cl` [GW701424], the “%Inh” value falls from 27% to 0%.

Compared with `COc1ccc(Nc2ncc(C#N)c(Nc3ccccc3C(N)=O)n2)cc1N1CCN(C)CC1.Cl` [GSK1558669], `COc1cc2c(cc1OCCN1CCN(C)CC1)ncc1c3ccc(C#N)cc3[nH]c21` is lower in “%Inh” value: 89% for the first, 0% for the second.

`COc1ccc(S(=O)(=O)NC2CCN(c3cc(C)nc(Nc4cccc(C#N)c4)n3)CC2)cc1.O=C(O)C(F)(F)F` [GSK1653539] and `COc1ccc(Nc2nccc(N3CCC(NC(=O)Nc4cccc(C(C)=O)c4)C3)n2)cc1` (stereo not drawn) [GSK1379731] are the same in “%Inh” value: 0% for the first, 0% for the second.

Compared with `COc1ccc(Nc2nccc(N3CCC(NC(=O)Nc4cc(C)ccc4C)C3)n2)cc1` (stereo not drawn) [GSK1379741], `COc1ccc(CNC(=O)NC2CCN(c3ccnc(Nc4ccc(OC)cc4)n3)C2)cc1` (stereo not drawn) [GSK1379727] is lower in “%Inh” value: 7% for the first, 0% for the second.

Compared with `CC(C)(C)n1cnc2c(N)ncnc21` [SKF-97359], `CCn1cnc2c(N)ncnc21` [GW345098] is higher in “%Inh” value: 0% for the first, 16% for the second.

Going from `COc1cc2ncn(-c3cc(OCc4sccc4Cl)c(C(N)=O)s3)c2cc1OC` [GSK448459] to `COc1ccc(COc2cc(-n3cnc4ccccc43)sc2C(N)=O)cc1` [GSK1024304], the “%Inh” value rises from 0% to 6%.

First: Cc1c2ccc(N(C)c3ccnc(Nc4cccc(S(N)(=O)=O)c4)n3)cc2nn1Cc1ccccc1.Cl.Cl [GW787226]
Second: NS(=O)(=O)CCc1cccc(Nc2nccc(-c3c(-c4cccc(NC(=O)c5c(F)cccc5F)c4)nn4ccccc34)n2)c1 [GSK336735]
The “%Inh” value of the first is higher: 45% for the first, 39% for the second.

Compared with `O=C1Cc2cc(Nc3nc(NCc4cccc(S(=O)(=O)C(F)(F)F)c4)ncc3C(F)(F)F)ccc2N1`, `Fc1ccc(-c2nn3c(OCC(F)(F)F)cccc3c2-c2ccncc2)cc1` [GW514784] is lower in “%Inh” value: 6% for the first, 0% for the second.

Compared with `Cl.Oc1cccc(Nc2ccnc3cc(-c4ccncc4)ccc23)c1` [GW494601], `CC(=O)Nc1ccc(COc2ccc(Nc3ccnc4cc(-c5ccccn5)ccc34)cc2)cc1.Cl` [GW440148] is lower in “%Inh” value: 69% for the first, 7% for the second.

Compared with `Cn1cc(-c2ccc3c(c2)CCN3C(=O)Cc2ccccc2Cl)c2c(N)ncnc21` [GSK2608885], `c1ccc(-c2n[nH]cc2-c2ccnc3ccccc23)nc1` [GW271431] is lower in “%Inh” value: 55% for the first, 13% for the second.

Compared with `CN(C1=C(c2ccccc2)C(=O)NC1=O)c1ccccc1` [SB-334860], `c1ccc(-c2cc(-c3c[nH]nc3-c3ccccn3)ccn2)cc1` [GW576604] is higher in “%Inh” value: 6% for the first, 19% for the second.

Compared with `COc1cc2c(cc1OC[C@@H](O)CO)ncc1c3ccc(C#N)cc3[nH]c21`, `N#Cc1c(N2CCOCC2)sc(-c2ccn[nH]2)c1-c1ccc(Cl)cc1` is higher in “%Inh” value: 0% for the first, 17% for the second.

For `[2H]C([2H])(c1cccc(C(F)(F)F)c1C)n1ccn2c(=O)nc(N3CCOCC3)cc12` [GSK2336394], the “%Inh” value was 19%.
